Bioassay records (PubChem)
S1P2 antag = antagonists of human S1P2 receptor. O95136. cell-based S1P2 antagonist assay, inhibition at 5 uM. inhibition, % at 5 µM. 97,000 tested, 0.21% active; in the data active means inhibition above about 45%;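 further: CRE beta-lactamase reporter cells expressing human S1P2 stimulated with S1P; 0% = agonist at EC80 alone and 100% = agonist plus reference antagonist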
Target sequence (O95136 whole entry, looked up): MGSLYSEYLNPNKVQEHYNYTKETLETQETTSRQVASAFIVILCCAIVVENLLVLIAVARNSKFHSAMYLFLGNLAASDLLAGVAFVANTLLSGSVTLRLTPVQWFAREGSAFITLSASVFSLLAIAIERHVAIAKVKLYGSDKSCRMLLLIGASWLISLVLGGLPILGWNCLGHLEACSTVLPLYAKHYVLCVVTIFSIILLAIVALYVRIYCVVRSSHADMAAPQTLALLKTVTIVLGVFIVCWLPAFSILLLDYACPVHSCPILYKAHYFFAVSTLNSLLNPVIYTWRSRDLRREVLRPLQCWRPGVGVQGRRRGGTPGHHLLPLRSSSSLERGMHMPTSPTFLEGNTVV
GALR2 blocker = antagonists of human galanin receptor 2 (GALR2); GALR2-expressing cells, antagonist mode; inhibition, % at 4 µM; 140,000 tested, 0.39% active; in the data active means inhibition above about 27%;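 further: cells stimulated with galanin 1-16 at roughly its EC80; 0% = agonist challenge control and 100% = basal control without agonist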
PostGolgi ctrl = growth of the yeast control strain, post-Golgi counter-screen; efflux-deficient yeast background strain, growth absorbance A615, 16 h; inhibition, % at 10 µM; 98,000 tested, 5% active; AID 738
GALR2 agonist = activates the human galanin receptor 2 | 140,000 tested, 0.48% active | activation, % (concentration not given with the values) | AID 803 | O43603 | GALR2-expressing cells, agonist activation read-out; in the data active means activation above about 5%, passing the limit was not always enough;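 further: 0% = vehicle buffer wells and 100% = reference agonist at full effect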
S1P2 agonist = S1P2 (human) receptor agonism; O95136; S1P2-expressing cell line, agonist reporter read-out; activation, % at 4.5 µM; 97,000 tested, 0.46% active; AID 729; in the data active means activation above about 16%;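 further: 0% = vehicle low control and 100% = maximal reference agonist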
PostGolgi yeast = growth inhibition of a yeast mutant, post-Golgi transport screen; inhibition, % at 10 µM; 98,000 tested, 0.9% active; post-Golgi transport phenotypic cell assay;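 further: yeast cells grown in 1536-well plates; yeast grown about 18 h at 30C before absorbance read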
Numbers without * were called inactive; · = no result given. This excerpt belongs to a sample that is enriched for hits. Unless noted, no stated cut-off is given here; in the data, active means inhibition above about 30%; inactive means the rest.

SMILES	S1P2 antag	GALR2 blocker	PostGolgi ctrl	GALR2 agonist	S1P2 agonist	PostGolgi yeast
Cc1ccc(C(=O)c2cc(C)sc2NC(=O)CN2CCN(C(=O)c3ccco3)CC2)cc1	18	7	38*	0	-11	4
CCOC(=O)c1cnc2ccc(OCC)cc2c1NCc1ccccc1	·	-5	·	1	·	·
O=C(Nc1ncc(S(=O)(=O)c2ccc([N+](=O)[O-])cc2)s1)c1cccc2ccccc12	·	1	·	4	·	·
Cc1nc(C)c(C(=O)N/N=C/c2cn(C)c3ccccc23)s1	-4	20	7	-3	-3	0
O=c1[nH]c(SCc2cccc(Cl)c2)nc2c1CCCC2	7	4	34*	-3	-2	0
CCn1c(SCC(=O)Nc2nc3ccccc3s2)nc2c(c1=O)SC(C)C2 (configuration not stated)	0	7	51*	1	-5	-15
O=C(c1ccc(Br)cc1)c1cc(-c2ccccn2)c(N2CCOCC2)s1	11	-4	43*	-1	-2	-4
CCNC(=O)CCSc1nnc(-c2ccco2)o1	·	-12	·	0	·	·
O=C(c1ccc(S(=O)(=O)N2CCC(c3nc4ccccc4s3)CC2)cc1)N1CCCCC1	0	4	·	-1	-3	·
CCCCCn1c(=NC(=O)c2ccco2)c(C(=O)OCC)cc2c(=O)n3ccccc3nc21	-47	-8	33*	4	8	-4
CC(NC(=O)c1ccccc1)c1nc2ccccc2n1Cc1ccccc1F (configuration not stated)	5	5	11	-1	-2	-5
CCc1c(C)c(C#N)c2nc3ccccc3n2c1NCc1ccco1	-15	6	21	2	5	0
O=C(N1CCOCC1)C1(c2ccccc2)CCCCC1	-15	0	42*	-3	-2	-10
O=C1CC(Nc2ccc3ccccc3c2)C(=O)N1Cc1ccccc1 (configuration not stated)	9	0	38*	-1	-4	0
CCCCNC(=S)N/N=C/c1ccccc1F	·	0	·	-2	·	·
C=CCn1c(N)cc(=O)nc1SCC(=O)Nc1ccccc1	-9	-6	12	-4	80*	-4
COC(=O)c1ccc(-n2nnnc2SCC(=O)Nc2ccccc2C(=O)OC)cc1	-12	-4	37*	-1	-2	25
Cc1nn(-c2ccccc2)c(C)c1/C=N/NC(=O)c1cc(C23CC4CC(CC(C4)C2)C3)[nH]n1	-14	8	60*	-2	-2	-2
COc1cc(C2=NOC(C(=O)Nc3ccc(C)cc3)C2)cc(OC)c1OC (configuration not stated)	9	5	31*	-2	-8	15
CCOc1ccccc1C1C(C(=O)OC)=C(N)OC2=C1C(=O)CCC2 (configuration not stated)	·	-3	8	0	·	-3
Cc1cc(C(=O)N2CCN(C/C=C/c3ccccc3)CC2)cs1	-6	-10	-9	-1	-4	-2
C#CCn1c(S(=O)(=O)Cc2ccc(OC)cc2)nc(-c2ccccc2)c1-c1ccccc1	17	-22	25	2	-3	0
CC1Cc2ccccc2N1C(=O)Cn1nnc(-c2ccccc2NC(=O)C2CCC2)n1 (configuration not stated)	-8	0	32*	-3	0	4
Cc1c(C(=O)NCc2cccnc2)oc2ccc(S(=O)(=O)N3CCCC(C)C3)cc12 (configuration not stated)	·	6	33*	-1	·	6
O=c1oc2ccccc2cc1N1CCOCC1	·	9	·	0	·	·
SMILES	S1P2 antag	GALR2 blocker	PostGolgi ctrl	GALR2 agonist	S1P2 agonist	PostGolgi yeast
COCc1nnc(NC(=O)c2cc(OC)c(OC)cc2[N+](=O)[O-])s1	·	-11	·	-1	·	·
CS(=O)(=O)N1CCN(C(=O)c2cccnc2)CC1	9	2	35*	0	-3	0
COc1ccc(C2C3=C(CCCC3=O)Nc3nc(-c4cc(OC)c(OC)c(OC)c4)nn32)cc1OC (configuration not stated)	-8	0	1	0	6	33*
Cc1nc(Nc2ccc(F)cc2)[nH]c(=O)c1CCC(C)C	-4	6	32*	0	-4	3
O=C(CN1CCOCC1)Nc1ncc(Cc2cccc(Cl)c2Cl)s1	·	7	·	-2	·	·
CCCn1c(CN2CCN(C(=O)c3ccco3)CC2)nc2c1c(=O)n(C)c(=O)n2C	-13	0	35*	-1	-4	6
CCn1cc(CNC(=O)c2c(-c3c(Cl)cccc3Cl)noc2C)c(C)n1	·	12	·	1	·	·
CCCSc1nnc(NC(=O)c2nc(SC)ncc2Cl)s1	3	-3	35*	-1	-3	3
CCOC(=O)c1ccccc1NC(=O)c1nc2nccc(C)n2n1	-19	-22	40*	1	-3	3
Cc1ccc(-c2nn3c(C)nnc3s2)cc1NCc1c(F)cccc1Cl	-5	-8	23	1	3	33*
CC1CCN(c2nc(-c3ccccc3O)nc3ccccc23)CC1	-14	14	6	-2	-4	0
Clc1cccc(Cl)c1Cn1c(-c2cccnc2Cl)nc2ccccc21	-8	0	50*	-2	-5	10
C=CCn1c(N)c(C(=O)Nc2cccc(C)c2)c2nc3ccccc3nc21	-50	-7	35*	14*	52*	23
CN=C(NC1CCCCC1)c1ccc(Cl)cc1	·	6	·	-1	·	·
CC(C)Oc1ccc(C(=O)Nc2ccc(Cl)c(S(=O)(=O)Nc3ccc(Cl)cc3)c2)cc1	·	-11	·	0	·	·
Cc1ccc(CN(Cc2ccco2)S(=O)(=O)c2ccc(S(=O)(=O)NCC3CCCO3)cc2)cc1 (configuration not stated)	·	5	·	-1	·	·
Cc1ccc(S(=O)(=O)NNc2nc3ccccc3nc2C(F)(F)F)cc1	-6	-7	8	0	-1	-1
Cc1ccc(S(=O)(=O)Cn2nnnc2C(c2ccccc2)N2CCN(c3ncccn3)CC2)cc1 (configuration not stated)	-6	-1	10	0	-7	-2
COc1cccc(C(=O)Nc2cccc(SC)c2)c1	17	3	30*	-1	-6	13
Cn1c2ccc(F)cc2c2ncn(CCN3CCOCC3)c(=O)c21	-32	-1	20	0	2	33*
COc1c(Cl)cnn(-c2ccccc2)c1=O	·	2	·	-1	·	·
CC(=O)N1CCC(O)(c2cccc(C(F)(F)F)c2)CC1	6	8	20	-2	-3	3
Cc1nn(-c2ccc(F)cc2)c2sc(C(=O)N3CCCCCC3)cc12	-26	-21	31*	1	30*	-7
COc1ccccc1/C=C/C(=O)N1CCOCC1	-3	-1	35*	-2	-4	-9
CN(C)S(=O)(=O)c1ccc(Cl)c(NC(=O)c2ccncc2)c1	·	-14	·	-2	·	·
COC(=O)CN1C(=O)C2(OCCCO2)c2ccccc21	16	4	7	-1	-2	0
